TsaE inh: YjeE (TsaE) inhibition, E. coli | 0.05% of 71,000 active | Potency, µM | purified YjeE enzyme, qHTS inhibition assay
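Purified YjeE (10 uM) with BODIPY Texas Red-labeled ADP probe (2 uM); compounds pin-transferred, 15 min at room temperature. Binding inhibition read as decreased fluorescence polarization; ADP titration as control.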
Pol III holo inh: inhibitors of bacterial DNA polymerase III holoenzyme; Potency, µM (series often up to 57.1 µM), for inactives: top-dose activity change, negative = inhibition; reconstituted DNA polymerase III holoenzyme replication, biochemical; AID 603; 0.25% of 71,000 active; further: potency means the concentration at half of the fitted maximal effect; on the % scale 0 is the no-effect control and ±100 the full control effect
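Reconstituted *E. coli* holoenzyme (0.35 nM Pol III, 1 nM beta, 154 nM SSB, 2 nM primase) was preincubated with compound for 15 min at RT. Synthesis on 1.4 nM ssM13Gori ran 35 min, then was stopped with PicoGreen/EDTA and read as dsDNA fluorescence.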
ERK AVP block: inhibitors of vasopressin-stimulated ERK signaling pathway; Potency, µM (series often up to 57.5 µM), inactives show at the top dose activity, negative = inhibition, most hits filed as inhibitors; 0.99% of 72,000 active; HEK293-V1b, vasopressin-stimulated pERK AlphaScreen; AID 995; further: potency means the concentration at half of the fitted maximal effect; on the % scale 0 is the no-effect control and ±100 the full control effect; nearly all actives have a fitted effect of over 55% in size
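HEK293 cells stably expressing V1b receptor, preincubated 30 min at 37 °C with compound, then stimulated 5 min with 25 nM vasopressin. Phospho-ERK by AlphaScreen SureFire after 5 h RT; normalized to DMSO and vasopressin; AC50 by Hill fit.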
Tau filament bind: binds recombinant human tau filaments | P10636 | recombinant tau filaments, thioflavin S fluorescence, 15 h; filaments grown with octadecylsulfate alongside compound | Potency, µM (highest dose often 57.1 µM), for inactives: at the top dose activity change, negative = inhibition | 2% of 71,000 active | AID 596;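 further: potency means the concentration at half of the fitted maximal effect; on the % scale 0 is the no-effect control and ±100 the full control effect; actives lower thioflavin S fluorescence by blocking filaments or displacing dye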
Target sequence (P10636 whole entry, looked up): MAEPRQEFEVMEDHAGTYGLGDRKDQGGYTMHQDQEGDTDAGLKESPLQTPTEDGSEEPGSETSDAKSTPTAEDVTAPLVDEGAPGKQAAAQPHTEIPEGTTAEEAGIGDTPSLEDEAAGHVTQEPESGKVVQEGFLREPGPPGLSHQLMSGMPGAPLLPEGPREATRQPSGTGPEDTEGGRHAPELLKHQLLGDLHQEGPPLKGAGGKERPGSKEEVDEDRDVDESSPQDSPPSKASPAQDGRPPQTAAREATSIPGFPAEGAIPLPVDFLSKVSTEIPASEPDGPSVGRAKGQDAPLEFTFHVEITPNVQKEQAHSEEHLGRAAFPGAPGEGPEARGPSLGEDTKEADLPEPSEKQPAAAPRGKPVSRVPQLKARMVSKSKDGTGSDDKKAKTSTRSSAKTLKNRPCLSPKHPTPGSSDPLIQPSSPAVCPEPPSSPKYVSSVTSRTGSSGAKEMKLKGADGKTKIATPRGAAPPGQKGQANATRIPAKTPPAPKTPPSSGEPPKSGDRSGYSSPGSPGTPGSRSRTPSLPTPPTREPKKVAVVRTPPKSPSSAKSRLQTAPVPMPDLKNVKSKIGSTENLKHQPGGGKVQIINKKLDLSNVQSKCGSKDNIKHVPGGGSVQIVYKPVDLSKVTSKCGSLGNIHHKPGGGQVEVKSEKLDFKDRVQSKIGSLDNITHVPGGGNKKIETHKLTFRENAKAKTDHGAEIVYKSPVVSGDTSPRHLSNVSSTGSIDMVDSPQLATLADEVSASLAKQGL
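Recombinant tau protein (human, 1 uM final) plus 30 uM ODS in HEPES pH 7.4 with NaCl, DTT and thioflavine S. Compound present from the start; fluorescence at 510 nm after 15 h, 37 C.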
p53ts 39C kill: p53ts cell cytotoxicity, nonpermissive temperature. H1299-p53A138V viability at 39C, ATP luminescence, 24 h. Potency, µM (series often up to 46.1 µM), for the others: at the highest dose activity change, negative = cell killing, most hits filed as cytotoxic. 1.5% of 130,000 active. AID 902; further: potency means the concentration at half of the fitted maximal effect; on the % scale 0 is the no-effect control and ±100 the full control effect; nearly all actives have a fitted effect of over 55% in size
p53ts 32C kill: cytotoxicity in p53ts cells at permissive temperature; Potency, µM (series often up to 46.1 µM), for the others: at the highest dose activity change, negative = cytotoxicity, actives largely listed as cytotoxic; 0.93% of 130,000 active; AID 924; H1299-p53A138V at 32C, ATP luminescence viability, 24 h;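 further: potency means the concentration at half of the fitted maximal effect; 0% = DMSO and -100% = full killing by reference compound; nearly all actives have a fitted effect of over 55% in size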
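ATP-content luminescence (ATPlite) read-out after 24 h compound exposure at 32C in H1299-p53A138V cells (600/well). Tested up to 46 uM. Normalized to DMSO (0%) and 100 uM tamoxifen (100% killing); Hill-fit AC50.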
Numbers without * were called inactive; i = inactive; ? = inconclusive; . = no result shown; ! = not active in a repeat; [ ] = dose if it differs, or a comment. Only some compounds are listed: those with a hit (about 3.2% of all), similar ones and a draw of the others. The call rests on the fitted dose curve; in most records, active means well fitted curve in the direction sought with a large enough effect; inconclusive means small, poorly fitted or top-dose-only effect, or another doubt; inactive means no such curve, though single readings can be large; an effect the other way counts as inactive or inconclusive.

SMILES	TsaE inh	Pol III holo inh	ERK AVP block	Tau filament bind	p53ts 39C kill	p53ts 32C kill
CCOCc1cc(CN2CCN(c3cccc(Cl)c3)CC2)c(O)c2ncccc12	.	.	.	.	3.16µM*	-7.3%
CCOc1ccc(CNC(=O)c2ccccc2NC(=O)c2nsc3ccccc23)cc1	.	.	.	.	10µM*	?
CCN(CCCNC(=O)CCCN1C(=O)COc2ccc(C)cc21)c1cccc(C)c1	i	-1.5%	-23.6%	15.8µM*	18.6%	14.0%
Cc1ccc(C2c3c(-c4cc(C)ccc4O)n[nH]c3C(=O)N2Cc2ccco2)cc1 (stereo not given)	.	.	.	.	25.1µM*	?
CCC(O)c1nc2ccccc2n1CCOc1cc(C)cc(C)c1 (stereo not given)	.	.	.	.	-24.7%	3.3%
CCOC(=O)c1nn(-c2cc(C(=O)OC)cc(C(=O)OC)c2)cc1O	i	-1.2%	-8.4%	3.6%	-7.3%	-8.1%
CCCCCSc1nnc(-c2cc(Br)ccc2N)c(=O)[nH]1	i	-8.1%	?	10µM*	-1.4%	-9.8%
Cc1oc2c(c(C)cc3oc(=O)c(CC(=O)NCCc4ccccc4F)c(C)c32)c1C	.	.	.	.	-2.5%	-4.7%
COc1ccc(C2C3=C(CC(C)(C)CC3=O)Oc3ncn(CC(C)C)c(=N)c32)cc1 (stereo not given)	i	-1.4%	-9.0%	3.98µM*	-0.3%	0.9%
COc1ccc(N2CSC3=C(C#N)C(c4ccc(OC)c(OC)c4)CC(=O)N3C2)c(OC)c1 (stereo not given)	i	-15.9%	?	20µM*	19.1%	?
COc1ccc(-c2nc(C#N)c(NCc3ccc(F)cc3)o2)cc1OC	i	1.5%	25.1µM*	55.6%	-5.3%	-13.3%
C=C1C(=O)C=C2CN(C(=O)c3ccccc3)[C@@](Cc3ccc(OC)cc3)(C(=O)OC)[C@@H]12	?	-8.1%	?	0.1%	20µM*	3.16µM*
CCOC(=O)C(C(=O)OCC)c1cc(Br)c2noc3c2c1C(=O)c1ccccc1-3	i	-7.7%	25.1µM*	2µM*	?	?
O=c1c(-c2cc(F)cc(F)c2)nc2cncnc2n1Cc1ccc(F)cc1	i	-2.8%	-11.8%	?	1.4%	-4.5%
Cc1ccc(N=c2oc3cc(O)ccc3cc2C(N)=O)cc1	i	3.6%	-22.4%	-22.8%	7.94µM*	?
O=C(Nc1nc(-c2ccccc2)cs1)C1CCCO1 (stereo not given)	i	-4.6%	-4.7%	-10.4%	-20.1%	-12.9%
O=C(NCc1ccccc1Cl)c1ccc(NC(=O)N2CCSc3ncccc32)cc1	.	.	.	.	-0.3%	9.5%
OC[C@H]1O[C@@H](n2cnc3cncnc32)[C@H](O)[C@@H]1O	.	.	-0.5%	.	10µM*	?
CCCCNc1cc(NC2CCCCC2)c2c3c(onc13)-c1ccccc1C2=O	.	.	.	.	?	7.6%
CCN1C(=O)c2cccc3c(S(=O)(=O)Nc4ccc(O)c(C(=O)O)c4)ccc1c23	.	.	.	.	26.3%	-1.4%
Cc1cccn2c(=O)c(/C=C(\C#N)c3nc4ccccc4n3C)c(Oc3ccc(Br)cc3)nc12	.	.	.	.	18.2%	-3.0%
CCOc1ccc(S(=O)(=O)Nc2ccc(O)c(Sc3ncn[nH]3)c2)cc1	.	.	.	.	9.9%	-1.5%
CN1CCc2c(sc3c2C(=O)NC(c2ccc(OC(=O)c4ccccc4)cc2)N3)C1 (stereo not given)	.	.	.	.	-24.0%	?
O=C(Nc1ccc2nc(-c3ccco3)c(-c3ccco3)nc2c1)N1CCCCCC1	i	15.8µM*	?	1.26µM*	-7.8%	-8.8%
CC1Cn2c(C(=O)NCc3cccc(Br)c3)cc3cccc(c32)S1 (stereo not given)	.	.	.	.	0.7%	11.8%
SMILES	TsaE inh	Pol III holo inh	ERK AVP block	Tau filament bind	p53ts 39C kill	p53ts 32C kill
Cc1cccc(NS(=O)(=O)c2ccc3oc(=O)c4ncn(C)c4c3c2)c1C	.	.	.	.	-3.1%	3.7%
COc1ccc(NC(=O)Cn2c(=O)oc3cc(S(=O)(=O)N4CCCCC4C)ccc32)cc1 (stereo not given)	.	.	.	.	8.7%	-17.7%
N[C@H](CS(=O)O)C(=O)O	i	1.8%	.	-2.4%	.	.
C=CCn1c(C)cc(C(=O)CSc2nc3ccccc3c(=O)[nH]2)c1C	i	-3.9%	20µM*	-9.4%	-27.4%	-18.7%
COCC(=O)N1CCC2(CCCN(C(=O)Nc3ccc(OC)cc3)C2)CC1	i	-4.4%	8.2%	7.8%	-3.2%	8.9%
Cc1[nH]n2c(=O)cc(C(C)(C)C)nc2c1-c1ccccc1	i	3.6%	-2.0%	8.8%	?	-17.5%
O=c1c(-c2ccc(Cl)cc2)nc2cncnc2n1Cc1ccccc1	i	-1.3%	-20.9%	?	-20.1%	-10.6%
Cc1cc(N/C=C/C(=O)c2ccc(Br)cc2)no1	.	.	.	.	4.0%	-0.5%
O=c1cc(-c2ccccc2O)oc2ccc3ccccc3c12	i	1.8%	17.3%	?	2µM*	2.51µM*
COCC(=O)Nc1ccc(Nc2ccccc2)cc1	i	-8.1%	?	7.94µM*	4.1%	0.4%
CCCCCCn1c(CN2CCC(C)CC2)nc2c1c(=O)n(C)c(=O)n2C	i	-2.6%	8.5%	14.4%	8.4%	-17.3%
CCCCCc1nn2cc(-c3ccccc3)nc2s1	.	.	.	.	10µM*	?
COc1ccccc1CNc1nc(-c2ccc(N(C)C)cc2)nc2ccccc12	i	-1.0%	4.9%	i	20µM*	?
COc1ccc2c(c1)sc(N)[n+]2Cc1cc(C)cc2cccnc12	.	.	.	.	11.2µM*	-8.5%
COC(=O)c1ccccc1NC(=O)c1cc2ccccn2n1	.	.	.	.	?	-17.4%
Cc1ccc(C)c(NS(=O)(=O)c2ccc3oc(=O)c4ncn(C)c4c3c2)c1	.	.	.	.	7.94µM*	?
CCOC(=O)[C@@H](O)Cc1cnc2ccccc2n1	i	-2.8%[11.4 µM]	-13.9%[11.5 µM]	5.01µM*	-3.2%[9.22 µM]	-2.2%[9.22 µM]
O=C(Nc1cc2ccc(O)cc2oc1=O)c1ccccc1	.	.	.	.	7.94µM*	?
O=C(COc1ccc(Cl)cc1Cl)Nc1ccccn1	i	5.4%	-11.1%	11.2%	0.631µM*	0.398µM*
CCN(CC)c1ccc(NC(=O)c2cnn3c(C(F)F)cc(-c4ccccc4)nc23)cc1	.	.	.	.	14.0%	-0.2%
Oc1ccc(/C=C\c2cc(O)cc(O)c2)cc1	i	3.0%	-11.1%	31.6µM*!	7.94µM*	7.94µM*
Cc1cc(=O)oc2c(O)c(O)ccc12	.	.	-18.1%	.	?	-27.3%
Cc1cc2c(c(=O)o1)[C@@H](O)[C@H]1O[C@@H]1C2=O	.	.	5.0%[11.5 µM]	.	3.4%[9.22 µM]	4.2%[9.22 µM]
Cn1c(-c2ccccc2)cnc1SCc1nc2ccccc2c(=O)[nH]1	i	-8.9%	-28.8%	0.0%	?	12.6µM*

High-throughput results: PubChem, National Center for Advancing Translational Sciences (NCATS)
